PP5 primary – PP5 (human) phosphatase inhibition; purified PP5c, OMFP substrate fluorescence; inhibition, % at 6.7 µM; 320,000 tested, 0.18% active; AID 1987; P53041;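 active = inhibition above the campaign's mean inhibition across all tested compounds plus 3 SD, cut at about 9.5% in these data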;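 also: 0% = DMSO only and 100% = 100 µM cantharidin control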
SKKanGAS inh – blocks kanamycin growth of S. pyogenes SKKanGAS strain; 300,000 tested, 1.3% active; BacTiter-Glo, 6 h; AID 1662; inhibition, % at 7.5 µM;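 active = mean replicate score, as percent of positive control median, at least 50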;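 also: strain carries kanamycin resistance gene driven by streptokinase promoter and grows in 40 µg/ml kanamycin; loss of luminescence reflects streptokinase promoter inhibition or plain growth inhibition; 0% = median of DMSO wells and 100% = positive control at its reference dose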
Granule exo inh – lytic granule exocytosis inhibition; inhibition, % at 10 µM; TALL-104 LAMP-1 surface exposure, flow cytometry; cells stimulated with thapsigargin and PMA; 360,000 tested, 0.66% active;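 active = inhibition above about 55%, limit read from the data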
IDE act – activators of human insulin-degrading enzyme in cells | P14735 | HEK cells, FAbeta-B cleavage, fluorescence polarization; 0% vehicle, 100% cell-free pure enzyme wells | activation, % at 5.96 µM | 340,000 tested, 0.073% active;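 active = activation above the mean of all tested compounds plus 3 SD, set per screening campaign, cut at about 17% in these data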
Target sequence (P14735 whole entry, looked up): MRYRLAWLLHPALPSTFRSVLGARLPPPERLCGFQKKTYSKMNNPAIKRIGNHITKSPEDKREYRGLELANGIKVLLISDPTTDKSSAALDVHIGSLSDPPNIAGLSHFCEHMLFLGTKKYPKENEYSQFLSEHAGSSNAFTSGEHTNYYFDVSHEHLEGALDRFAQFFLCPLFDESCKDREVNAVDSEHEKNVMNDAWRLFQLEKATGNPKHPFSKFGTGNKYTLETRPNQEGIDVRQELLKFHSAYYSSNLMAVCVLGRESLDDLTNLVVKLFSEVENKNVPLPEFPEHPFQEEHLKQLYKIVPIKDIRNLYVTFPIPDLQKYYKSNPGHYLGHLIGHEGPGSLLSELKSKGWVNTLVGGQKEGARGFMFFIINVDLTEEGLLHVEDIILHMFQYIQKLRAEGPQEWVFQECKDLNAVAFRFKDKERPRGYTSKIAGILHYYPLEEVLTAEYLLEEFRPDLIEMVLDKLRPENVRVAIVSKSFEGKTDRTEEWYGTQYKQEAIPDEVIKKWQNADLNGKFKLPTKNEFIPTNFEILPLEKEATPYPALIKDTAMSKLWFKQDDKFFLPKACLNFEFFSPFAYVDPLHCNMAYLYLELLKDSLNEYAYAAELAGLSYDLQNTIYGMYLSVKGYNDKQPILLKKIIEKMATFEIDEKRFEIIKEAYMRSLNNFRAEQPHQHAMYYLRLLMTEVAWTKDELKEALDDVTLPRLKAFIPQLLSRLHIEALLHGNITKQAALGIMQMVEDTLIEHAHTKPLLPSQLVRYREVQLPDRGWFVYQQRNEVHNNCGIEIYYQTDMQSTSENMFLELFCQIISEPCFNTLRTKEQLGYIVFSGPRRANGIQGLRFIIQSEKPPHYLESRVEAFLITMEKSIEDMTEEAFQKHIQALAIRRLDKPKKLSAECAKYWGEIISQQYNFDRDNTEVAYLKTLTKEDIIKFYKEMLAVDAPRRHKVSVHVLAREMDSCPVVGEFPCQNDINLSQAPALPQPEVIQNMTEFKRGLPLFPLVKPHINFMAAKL
PP1 counter – counter-screen for PP5 inhibitors: inhibitors of human PP1-alpha; purified PP1alpha, OMFP fluorescence; 320,000 tested, 0.9% active; AID 2235; inhibition, % at 6.7 µM; P62136;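 active = inhibition above the mean inhibition of all tested compounds plus 3 SD, computed separately for each screening campaign, cut at about 15% in these data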
IDE cell inh – inhibits human insulin-degrading enzyme in HEK cells; AID 434962; inhibition, % at 5.59 µM; P14735; 320,000 tested, 0.41% active; FAbetaB cleavage, fluorescence polarization;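 active = percent inhibition above the average of all tested compounds plus 3 SD, set per screening campaign, cut at about 16% in these data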;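 also: IDE supplied by intact live HEK cells; FP after avidin binding of uncleaved biotin substrate so inhibition keeps polarization high; 0% = DMSO wells and 100% = 60 µM reference IDE inhibitor Ii1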
PP5 conf – PP5 (human) inhibition, confirmation. AID 2331. shares compounds with PP5 primary. inhibition, % at 6.7 µM. Purified PP5, fluorogenic phosphatase substrate, fluorescence. 460 tested, 22% active; in the data active = inhibition above about 9.5%
PP1 counter 3x – inhibits human PP1 phosphatase in PP5 counter-screen | shares compounds with PP5 primary | PP1 enzyme, fluorescent phosphatase substrate | inhibition, % at 6.7 µM | 460 tested, 4% active | AID 2355; in the data active = inhibition above about 16%
PP1 inh confirm – human PP1 phosphatase inhibition, confirmation | inhibition, % at 6.7 µM | 1,900 tested, 52% active | AID 2358 | shares compounds with PP1 counter | purified PP1alpha, OMFP substrate fluorescence;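 active = mean PP1 inhibition above a set limit taken from the earlier primary screen, cut at about 15% in these data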
PP5 inh counter – PP5 phosphatase inhibition, counter-screen for PP1 inhibitors. purified PP5c, OMFP fluorescence. shares compounds with PP1 counter. 1,900 tested, 4% active. AID 2360. inhibition, % at 6.7 µM;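 active = mean PP5 inhibition over triplicate wells above about 9.5% taken from the earlier PP1 screen, limit read from the data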
IDE cell inh cf – cellular human IDE inhibition, confirmation. inhibition, % at 5.59 µM. AID 435028. HEK cells, FAbetaB cleavage, fluorescence polarization. shares compounds with IDE cell inh. 1,200 tested, 51% active;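 active = mean inhibition across triplicate wells above the cutoff set by the earlier primary insulin-degrading enzyme screen, cut at about 16% in these data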;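 also: 0% = DMSO wells and 100% = 60 µM reference IDE inhibitor Ii1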
HEK cytotox – kills HEK cells in IDE inhibitor counter-screen; inhibition, % at 5.59 µM; HEK293 cytotoxicity, ATP luminescence; 1,200 tested, 28% active; shares compounds with IDE cell inh; in the data active = inhibition above about 22%;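 also: 0% = vehicle wells and 100% = reference cytotoxic drug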
Exocytosis CP01 – blocks lytic granule exocytosis; shares compounds with Granule exo inh; TALL-104 cells, LAMP-1 externalization, flow cytometry; stimulated with PMA plus thapsigargin; inhibition, % at 10 µM; 1,500 tested, 11% active; in the data active = inhibition above about 60%;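 also: 0% = stimulated vehicle wells and 100% = unstimulated wells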
Numbers without * were called inactive. Shown are actives, neighbours in structure and some others; about 2.8% of the full set was active somewhere.

For O=C(CN1CCN(CN2C(=O)NC3(CCCCCC3)C2=O)CC1)Nc1cccc(F)c1 the results were PP5 primary -1, Granule exo inh -7, IDE act 0, PP1 counter -4 and IDE cell inh -2.
COc1cccc(/C=C/C(=O)OCC(=O)Nc2nnc(-c3ccccc3)o2)c1 was read as PP5 primary -2, SKKanGAS inh 63*, Granule exo inh 11, IDE act 6, PP1 counter 38*, IDE cell inh -2, PP1 inh confirm 25* and PP5 inh counter -1.
CC1=NN(c2ccccc2)C(=O)/C1=C/C=C/C=C/N(C)C was read as PP5 primary 10*, SKKanGAS inh -1, Granule exo inh -3, IDE act -13, PP1 counter 3, IDE cell inh 18*, PP5 conf 14*, PP1 counter 3x 12, IDE cell inh cf 11 and HEK cytotox 27*.
N#Cc1c(NC(=O)c2ccc(Br)o2)n(-c2ccccc2)c2nc3ccccc3nc12 was read as PP5 primary 11*, SKKanGAS inh 8, Granule exo inh 72*, IDE act -12, PP1 counter 9, IDE cell inh 0, PP5 conf 33*, PP1 counter 3x 16* and Exocytosis CP01 97*.
For COc1ccc(S(=O)(=O)N(CC(=O)NCc2ccncc2)c2ccc(C)cc2)cc1OC the results were PP5 primary 2, SKKanGAS inh -3, Granule exo inh 17, IDE act -7, PP1 counter 0 and IDE cell inh 12.
COc1cc(CNC(C)(C)CO)cc(Br)c1OCc1ccccc1 was read as PP5 primary 1, SKKanGAS inh 1, Granule exo inh -3, IDE act 0, PP1 counter 2 and IDE cell inh 3.
`COc1ccc2nc3cc(Cl)ccc3c(Nc3cc(C(C)C)c(O)cc3C)c2c1` gave PP5 primary 4, SKKanGAS inh 12, Granule exo inh 62*, IDE act -2, PP1 counter 29*, IDE cell inh -2, PP1 inh confirm 8, PP5 inh counter -1 and Exocytosis CP01 54.
CCN(CC)CCOC(=O)c1ccc(N/C=C(/C#N)c2nc(-c3ccc4c(c3)OCO4)cs2)cc1 was read as PP5 primary 0, SKKanGAS inh 19, Granule exo inh 24, IDE act 7, PP1 counter 65*, IDE cell inh -1, PP1 inh confirm 39* and PP5 inh counter 0.
Screening COc1cc(CN2CCN(C(C)C)C(CCO)C2)ccc1OCc1ccccc1 (stereo not given) returned PP5 primary -1, SKKanGAS inh 7, Granule exo inh -2, IDE act 3, PP1 counter 1 and IDE cell inh 6.
For O=C1c2cccc3cccc(c23)C(=O)N1CC1CCN(CC(O)COc2ccc3ccccc3c2)CC1 (stereo not given) the results were PP5 primary 0, SKKanGAS inh 70*, Granule exo inh 58*, IDE act -2, PP1 counter 34*, IDE cell inh -1, PP1 inh confirm 0, PP5 inh counter 1 and Exocytosis CP01 40.
Screening CCN(CC)CCOC(=O)c1ccc(N/C=C(/C#N)c2nc(-c3ccc(OC)cc3)cs2)cc1 returned PP5 primary 1, SKKanGAS inh 23, Granule exo inh 64*, IDE act 5, PP1 counter 60*, IDE cell inh 3, PP1 inh confirm 6, PP5 inh counter -1 and Exocytosis CP01 66*.

Screens: PubChem BioAssay, several laboratories
